N370S GC – qHTS Assay for Inhibitors and Activators of N370S glucocerebrosidase as a Potential Chaperone Treatment of Gaucher Disease; N370S GC spleen homogenate, 4MU-glucoside fluorescence; Potency, µM (titrated, usually from 59.4 µM), for inactives: at the highest dose activity change, negative = inhibition, most hits filed as inhibitors; hit rate 0.092% among 330,000; AID 2101, 2009;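 note: potency is the fitted concentration of half-maximal effect; 0% = full enzyme activity and -100% = no enzyme basal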
GLA inh pH 4.5 – qHTS Assay for Inhibitors of Human alpha-Galactosidase at pH 4.5; Alpha-galactosidase A (Homo sapiens), P06280; purified enzyme, 4-MU-alpha-Gal fluorescence, pH 4.5; activity change, negative = inhibition, % at 105 µM; 230,000 tested, under 10 active; AID 1467, 2008;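 note: 0% = full activity with enzyme and -100% = basal without enzyme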
GAA glycogen – qHTS Assay for Inhibitors and Activators of Human alpha-Glucosidase Cleavage of Glycogen; Lysosomal alpha-glucosidase (Homo sapiens), P10253; recombinant GAA, glycogen substrate, Amplex Red glucose oxidase fluorescence; Potency, µM (series often up to 76.4 µM), inactives show at the top dose activity change, negative = inhibition, usual class: inhibitors; hit rate 0.38% among 300,000; AID 2100, 2009;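 note: potency is the fitted concentration of half-maximal effect; 0% = full enzyme reaction and -100% = no-enzyme basal signal; the screen sought inhibitors and activators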
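Recombinant human enzyme (4 nM); glycogen substrate; 37 C, 40 min, pH 5.0. Readout: coupled glucose oxidase/Amplex Red fluorescence.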
GAA inhib – qHTS Assay for Inhibitors of Human alpha-Glucosidase as a Potential Chaperone Treatment of Pompe Disease. purified human GAA, 4-MU-alpha-glucoside fluorescence. Potency, µM (highest dose often 76.9 µM), for the others: at the highest dose activity change, negative = inhibition, actives largely listed as inhibitors. Lysosomal alpha-glucosidase (Homo sapiens), P10253. hit rate 0.005% among 200,000;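 note: potency is the fitted concentration of half-maximal effect; plate controls were uninhibited enzyme wells for no effect and no-enzyme background for full effect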
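Fluorogenic assay: 4 nM human alpha-glucosidase with 400 uM 4-methylumbelliferyl-alpha-D-pyranoside in 50 mM citrate/phosphate, 0.005% Tween-20, pH 5.0, 20 min at room temperature. Compounds tested up to 77 uM; AC50 from Hill fits.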
GLA spleen mod – qHTS Assay for Inhibitors and Activators of Human alpha-Galactosidase From Spleen Homogenate; Alpha-galactosidase A (Homo sapiens), P06280; human spleen homogenate, 4MU-alpha-Gal fluorescence, 40 min; hit rate 0.008% among 240,000; Potency, µM (series often up to 80 µM), for inactives: at the top dose activity change, negative = inhibition, usual class: inhibitors;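 note: potency is the fitted concentration of half-maximal effect; 0% = enzyme with vehicle and -100% = no enzyme basal signal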
Target sequence (P06280 32-429 limits assumed): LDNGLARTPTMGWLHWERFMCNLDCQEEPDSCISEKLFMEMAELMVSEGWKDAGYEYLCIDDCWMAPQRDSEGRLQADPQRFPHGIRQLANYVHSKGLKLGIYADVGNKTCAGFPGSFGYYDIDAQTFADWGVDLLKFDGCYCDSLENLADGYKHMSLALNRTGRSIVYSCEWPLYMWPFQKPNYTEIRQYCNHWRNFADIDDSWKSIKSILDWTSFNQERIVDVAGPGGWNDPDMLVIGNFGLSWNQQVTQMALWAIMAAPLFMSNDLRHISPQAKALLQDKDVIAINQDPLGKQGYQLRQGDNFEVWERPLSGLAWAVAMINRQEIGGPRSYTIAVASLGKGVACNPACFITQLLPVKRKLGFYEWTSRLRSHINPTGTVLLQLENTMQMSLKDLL
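Spleen homogenate 1 ug + cpd (titration) + 4-MU-alpha-D-galactopyranoside 1 mM; 37C 40 min; 50 mM citrate/phosphate pH 5.0, 0.01% Tween-20; stop pH 10; fluorescence 365/440; AC50 via Hill.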
GAA spleen mod – qHTS Assay for Inhibitors and Activators of Human alpha-Glucosidase From Spleen Homogenate; Lysosomal alpha-glucosidase (Homo sapiens), P10253; human spleen homogenate, 4-MU-alpha-glucoside fluorescence; Potency, µM (series often up to 79.9 µM), inactives show at the highest dose activity change, negative = inhibition, most hits filed as inhibitors; hit rate 0.006% among 240,000; AID 2112, 2009;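 note: potency is the fitted concentration of half-maximal effect; 0% = enzyme with vehicle and -100% = no enzyme basal signal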
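Enzyme source: human spleen homogenate, 1 ug/well. Buffer 50 mM citric acid/K phosphate pH 5.0, 0.01% Tween-20. 4-MU-alpha-glucoside 1 mM; 37 C x 40 min; NaOH/glycine stop; fluorescence.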
* = called active by the depositor; ? = inconclusive; . = no result shown; [ ] = dose if it differs, or a comment. Sampled rows, rich in hits. Any-hit rate of the full collection: about 0.43%. Calls come from the whole dose curve; as a rule, active = well fitted curve in the direction sought with a large enough effect; inconclusive = small, poorly fitted or top-dose-only effect, or another doubt; inactive = no such curve, though single readings can be large; an effect the other way counts as inactive or inconclusive.

SMILES	N370S GC	GLA inh pH 4.5	GAA glycogen	GAA inhib	GLA spleen mod	GAA spleen mod
Cc1ccc(NC(=O)CCn2nc(-c3ccccc3)c3ccccc3c2=O)c(C)c1	.	.	8%[76.3 µM]	.	.	.
COc1ccc(-n2nc(C(=O)N3CCCCC3)c3c4ccccc4n(C)c3c2=O)cc1Cl	.	.	-5%[76.3 µM]	.	.	.
CCCCC/C=C\C\C=C/C=C/C=C/[C@@H](SC[C@H](NC(=O)CC[C@H](N)C(=O)O)C(=O)NCC(=O)O)[C@@H](O)CCCC(=O)O	-7%	.	.	.	-18%	6%
O=C(O)c1cc(NCc2cccs2)ccc1N1CCOCC1	-3%	2	9.9µM*	-5%	-3%	-3%
C/C(=N\NC(=S)Nc1ccccc1)C1Cc2ccccc2C(=O)O1 (centres undefined)	11%	-14	16µM*	.	-5%	2%
COc1ccc(-c2coc3cc(O)cc(O)c3c2=O)cc1	?	3	-6%	-1%[15.4 µM]	-7%	-4%
Cc1c(Cl)cccc1N1C(=O)CC(N(O)c2ccccc2)C1=O (centres undefined)	-1%	-1	20µM*	-11%	-2%	-4%
CCOC(=O)N1CCN([N+]([O-])=NOc2cc(O/N=[N+](\[O-])N(CC)CC)c([N+](=O)[O-])cc2[N+](=O)[O-])CC1	-5%	.	.	.	-1%	1%
O=C(Cn1cc(SCc2cccc(F)c2)c2ccccc21)N1CCCC1	.	.	8%[76.3 µM]	.	.	.
C=CCn1c(-c2csc(-c3ccccc3)n2)n[nH]c1=S	4%	2	-7%	-2%	7%	6%
N#C/C(=C/c1ccc(F)cc1)C(N)=S	16%	-6	35µM*	?	-3%	-5%
COc1ccc(-c2nc3ncccn3c2Nc2ccc3c(c2)OCCO3)cc1	9%	0	?	-2%	8%	0%
Cc1ccc(N/C=C/C(=O)c2ccco2)c(O)c1	-2%	0	8.9µM*	.	1%	6%
C[C@H](CCC(=O)NCC(=O)O)C1CC[C@H]2[C@H]3C(C[C@H](O)[C@]12C)[C@@]1(C)CC[C@@H](O)C[C@H]1C[C@H]3O (some centres undefined)	0%	.	.	.	2%	13%
Cc1cccc(C)c1N1C(=O)CC(N(O)c2ccccc2)C1=O (centres undefined)	12%	-18	32µM*	-6%	0%	-7%
Oc1ccccc1-c1nc2cnccn2c1Nc1ccc2c(c1)OCCO2	15%	-5	7.9µM*	?	3%	-3%
COc1ccc2c(c1O)-c1ccccc1CCN(C)C2	22%	5	-2%	.	5%	4%
CCCCC/C=C\C\C=C/C=C/C=C/[C@@H](SC[C@H](N)C(=O)O)[C@@H](O)CCCC(=O)O	-13%	.	.	.	5%	3%
CC(=O)N1CCN(c2ccc(NCc3ccc(C)cc3)cc2)CC1	-10%	3	20µM*	-9%	9%	-3%
O=C1CCCC2=C1C(c1ccc(O)c(O)c1)Nc1ccc3ncccc3c12 (centres undefined)	6%	-5	2.8µM*	-2%	6%	-2%
COc1cc(NC(=O)CN(c2cc(C)cc(C)c2)S(=O)(=O)c2c(C)[nH]c(=O)[nH]c2=O)cc(OC)c1	?	.	-7%[76.3 µM]	.	.	.
Cc1c(NC(C)c2ccccc2O)c(=O)n(-c2ccccc2)n1C (centres undefined)	-11%	-2	28µM*	-2%	7%	-3%
COc1ccc2[nH]cc(CCNc3nc(-c4ccc(N(C)C)cc4)nc4ccccc34)c2c1	?	.	.	.	23%	2%
CO[C@@H]1COC(=O)C/C=C\[C@@H](C)COC(=O)[C@H](Cc2ccccc2)NC(=O)C/C=C\[C@H]1C	-8%[12.8 µM]	.	.	.	-1%[17.5 µM]	-1%[17.4 µM]
COc1ccc(C(=O)NNC2=CC(=O)CC(C)(C)C2)cc1	-5%	-3	?	-1%	0%	-1%
SMILES	N370S GC	GLA inh pH 4.5	GAA glycogen	GAA inhib	GLA spleen mod	GAA spleen mod
C#CCOCCOCCOCCNc1nc(N2CCN(C(=O)CCCCCCCCCCNC(=O)Cn3cc(C[C@@H](C)O)nn3)CC2)nc(N2CCN(C(=O)CCCCCCCCCCNC(=O)[C@H](CCCCN)n3cc(CCCC(=O)O)nn3)CC2)n1	-14%	.	.	.	.	.
CN1CCc2cccc3c2[C@@H]1Cc1ccc(O)c(O)c1-3	-1%	-3	3.5µM*	?	-5%	-4%
S=C(Nc1ccc(Oc2ccccc2)cc1)N(CCCN1CCOCC1)Cc1ccccn1	10µM*	-5	-5%	0%	9%	5%
COCCN(CCOC)C(=O)c1cc2c(=O)n3ccccc3nc2n1C	.	.	10%[76.3 µM]	.	.	.
C=C(C)C(O)C(CC/C=C(\C)C(=O)OCC)OC (centres undefined)	23%[12.8 µM]	.	.	.	-7%[17.5 µM]	14%[17.4 µM]
C#CCOCCOCCOCCNc1nc(N2CCN(C(=O)CCCCCCCCCCNC(=O)Cn3cc(C[C@@H](C)O)nn3)CC2)nc(N2CCN(C(=O)CCCCCCCCCCNC(=O)[C@H](CCCN=C(N)N)n3cc(C[C@@H](C)CC)nn3)CC2)n1	2.8µM*	.	.	.	.	.
COc1ccc(CCN2C(=O)CC(Nc3ccc(N4CCOCC4)cc3)C2=O)cc1OC (centres undefined)	-9%	8	16µM*	-1%	0%	-5%
COc1cccc(OCC(=O)NNC(=S)Nc2ccc(Cl)cc2Cl)c1	4%	-1	56µM*	8%	12%	8%
Cc1c(NC(C)C)c(=O)n(-c2ccccc2)n1C	-1%	-13	.	.	2%	-7%
Nc1ccccc1Nc1nc2ccccc2[nH]1	2%	.	20µM*	.	.	.
Clc1cccc(Cl)c1/C=N\Nc1nccs1	22%	6	28µM*	-4%	-2%	-5%
Cc1cc(C(F)(F)F)nn1CC(=O)NNC(=S)Nc1ccc(Cl)cc1	1%	6	-5%	-4%	6%	1%
O=[N+]([O-])c1cc(-c2nc(-c3cccnc3)no2)ccc1NCc1ccccc1	.	.	-16%[76.3 µM]	.	.	.
COC(=O)CC1=COC2OCC3=CC[C@@H]1C32 (some centres undefined)	2%[12.8 µM]	.	.	.	-2%[17.5 µM]	1%[17.4 µM]
COc1cccc(/C=N/c2oc(-c3ccccc3)cc2C#N)c1O	-16%	-11	28µM*	-4%	2%	-8%
Cc1c(N/C=C/C(=O)c2ccc(Cl)cc2)c(=O)n(-c2ccccc2)n1C	18%	-4	14µM*	-3%	-8%	-11%
COc1ccc(N/C=C2/Sc3ccccc3NC2=O)cc1	5%	1	20µM*	-3%	-4%	2%
COc1ccc(/C=N\NC(=O)C2=NNC(=O)C2C)cc1 (centres undefined)	-4%	10	28µM*	5%	-16%	-8%
CC(=O)/C(=N\Nc1ccc(C)cc1)N1CCOCC1	-18%	-3	12µM*	-2%	7%	1%
CC(=O)N1CCN(c2ccc(NC(=O)C(c3ccccc3)c3ccccc3)cc2)CC1	13µM*	.	-2%[76.3 µM]	.	.	.
Oc1ccc(/C=N/Nc2nc(-c3cccnc3)nc3ccccc23)c(O)c1	-28%	-17	?	.	-6%	-9%
COc1ccc(C2NC3=C(CCC3)C3(C#N)C4(N=C(N)C23C#N)OCCO4)cc1 (centres undefined)	6%	-5	22µM*	-10%	-8%	3%
CC1CCc2c(nc3ncnn3c2NCCc2ccccc2F)C1 (centres undefined)	-28%	-5	4µM*	10%	-12%	2%

Screening data as filed in PubChem BioAssay.
